Data published in PubChem BioAssay (NCI).
About 83,000 compounds went through this panel and 20% of them were active in at least one assay; those are over-represented in the sample as a whole.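 A percent growth of 40 corresponds to 60% growth inhibition; 0 means no net growth; -100 means all cells died. Active threshold: below 10.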 Activity calls are given as the source filed them.

The compounds below were run on MDA-MB-468 breast (assay: NCI-60 one-dose screen, 48 h (100 = growth as untreated, 0 = no growth, -100 = all killed)). Settings: 10 µM unless noted.

Q: For `COc1ccc(C2CC(c3cccc(OCCCCOc4cccc(C5=NOC(c6ccc(OC)cc6)C5)c4)c3)=NO2)cc1` (stereo not given), which growth is on record?
A: Its growth is 112% (inactive).

Q: `CN(C)C(=O)C1=NC(CO)C(=O)N(c2ccc(Cl)cc2)N1` (stereo not given) was tested. Which growth did it give?
A: Its growth is 95.2% (inactive).

Q: How did the growth turn out when `Cn1cc(-c2ccc3ncc(-c4ccc(CC(=O)Nc5cc(C(C)(C)C)no5)cc4)nc3c2)cn1` was run?
A: Its growth is 48.9% (inactive).

Q: For `CCOc1ccccc1NC1=C(Cl)C(=O)c2nc(C)ccc2C1=O`, which growth is on record?
A: The growth was -90.7% (active).

Q: How did the growth turn out when `Nc1nc2c(c3ncccc13)C(c1ccc(Cl)c(Cl)c1)Cc1ncccc1-2` (stereo not given) was run?
A: Its growth is -6.48% (active).

Q: With `C=CCNC(=S)N/C=C(/C(=O)c1ccccc1)c1ccccc1` as the compound, how does the growth read?
A: Its growth is 102% (inactive).

Q: With `Cc1cc2c(C(C)C)c(O)c(O)c(C=Nc3ccccc3[N+](=O)[O-])c2c(O)c1-c1c(C)cc2c(C(C)C)c(O)c(O)c(C=Nc3ccccc3[N+](=O)[O-])c2c1O` as the compound, how does the growth read?
A: The growth was 80.5% (inactive).

Q: Which growth does the source give for `COc1cccc(-c2nn(-c3ccccc3)cc2-c2ccnc(NCCCNS(=O)(=O)c3ccccc3)c2)c1` here?
A: Its growth is 8.98% (active).

Q: For `COc1ccc(/C(=N\NC(N)=S)c2ccc(Cl)cc2)cc1OC`, which growth is on record?
A: Its growth is 15.9% (inactive).

Q: Which growth does the source give for `CCOC(=O)c1csc(NC(=O)CSc2nc3sc4c(c3c(=O)n2-c2ccc(Cl)cc2)CCCC4)n1` here?
A: Its growth is 102% (inactive).

Q: For `Nc1c(C(=O)Nc2cccc(Cl)c2)sc2ncc(Br)cc12`, which growth is on record?
A: Its growth is 94.1% (inactive).

Q: With `COc1nc2ccccc2cc1/C=[N+](\[O-])c1ccccc1` as the compound, how does the growth read?
A: Its growth is 88.6% (inactive).

Q: How did the growth turn out when `CC(C)CNCC(=O)Nc1ccc(Cc2ccc(NC(=O)CNCC(C)C)cc2)cc1` was run?
A: Its growth is 79.5% (inactive).

Q: For `CCN1C(=O)N(CC)C2C1NN=c1s/c(=C\c3ccc(Cl)cc3Cl)c(=O)n12` (stereo not given), which growth is on record?
A: Its growth is 5.35% (active).

Q: With `N/N=C(/Cc1ccccc1)NNC(N)=S` as the compound, how does the growth read?
A: The growth was 115% (inactive).

Q: How did the growth turn out when `CC(=O)OCC(=O)C1CCC=CC1OC(C)=O` (stereo not given) was run?
A: Its growth is 85.6% (inactive).

Q: For `CCCCCCCCCCCCCC(=O)C(C)N` (stereo not given), which growth is on record?
A: Its growth is 33.3% (inactive).

Q: With `CC(C)[C@@]12C[C@@H](OC(=O)C3CO3)[C@@](C)(O1)[C@@H]1CC[C@@H](C)[C@H]1[C@@H]2OC(=O)/C=C/c1ccccc1` (stereo not given in full) as the compound, how does the growth read?
A: The growth was 95.4% (inactive).

Q: How did the growth turn out when `O=S(=O)(NCCNc1nccc(-c2c(-c3cccc(O)c3)nc3sccn23)n1)c1ccc(F)cc1` was run?
A: Its growth is 64.8% (inactive).

Q: Which growth does the source give for `C=C1C(=O)O[C@H]2[C@H]1CC/C(COC(=O)NCCc1c[nH]c3ccc(OC)cc13)=C\CC[C@@]1(C)O[C@@H]21` here?
A: Its growth is -44.9% (active).

Q: For `Cc1nc2nc(N)nc(N)c2nc1C`, which growth is on record?
A: Its growth is 97.6% (inactive).

Q: For `Cn1cc(-c2cc(N)n3nc(-c4cn(C)c5ccc(F)cc45)cc3n2)c2cc(F)ccc21`, which growth is on record?
A: The growth was 12.3% (inactive).

Q: For `COc1ccc(-c2nc(-c3ccccc3OCc3ccccc3OC)nc(C)c2C(C)=O)cc1`, which growth is on record?
A: Its growth is 72% (inactive).

Q: With `CCCCCNCCCCCNc1cc(OC)cc2cccnc12` as the compound, how does the growth read?
A: Its growth is 45.3% (inactive).

Q: `Cc1nc2ncccc2nc1Nc1ccc(S(=O)(=O)Nc2ccccn2)cc1` was tested. Which growth did it give?
A: Its growth is 109% (inactive).

Q: `O=C(NC1CCCCC1)c1ccc(Cl)cc1` was tested. Which growth did it give?
A: Its growth is 104% (inactive).

Q: How did the growth turn out when `C/C(=C(/c1ccccc1)c1ccc(OCC(O)CN2CCOCC2)cc1)c1ccccc1` (stereo not given) was run?
A: Its growth is 85.1% (inactive).

Q: Which growth does the source give for `COc1ccc2cn3c4ccc(O)cc4[nH]c(=O)c3c2c1` here?
A: Its growth is -11.9% (active).

Q: Which growth does the source give for `COc1cc(CN)ccc1O` here?
A: Its growth is 99.7% (inactive).

Q: With `CCN(CC)CCSCCCNc1c2ccc(Cl)cc2nc2ccc(OC)cc12` as the compound, how does the growth read?
A: Its growth is -50.2% (active).

Q: With `C1=C2CNCC3=Cc4ccc5ccccc5c4OC23Oc2c1ccc1ccccc21` as the compound, how does the growth read?
A: Its growth is 50.4% (inactive).

Q: How did the growth turn out when `CCN(CCCNC(=O)Cc1cc(=O)oc2cc(N(C)C)ccc12)CCNc1ccnc2cc(Cl)ccc12` was run?
A: Its growth is 52% (inactive).

Q: With `COc1ccc(/C=C/C(=O)c2ccc(-n3cc(CN4CCN(c5cc6c(cc5F)c(=O)c(C(=O)O)cn6C5CC5)CC4)nn3)cc2)cc1OC` as the compound, how does the growth read?
A: The growth was -7.19% (active).

Q: For `CCCCCCCCCCCCCCCCCCOc1ccccc1CC(=O)OCC[N+]1(C)CCCCC1`, which growth is on record?
A: Its growth is -10.3% (active).

Q: Which growth does the source give for `C=CCSSC1N=CNc2nc[nH]c21` (stereo not given) here?
A: The growth was 5.55% (active).

Q: `CN(C)c1ccc2nc3ccc(=[N+](C)C)cc-3oc2c1` was tested. Which growth did it give?
A: Its growth is -15.4% (active).

Q: Which growth does the source give for `O=C(Nc1ccccc1C(=O)N/N=C(\c1ccccc1)c1ccccn1)c1ccc(F)cc1` here?
A: The growth was 5.1% (active).

Q: Which growth does the source give for `COc1ccc(-c2n/c(=C\c3c(O)[nH]c4ccccc34)cc3c2=Nc2ccccc2-3)cc1` here?
A: The growth was -48% (active).

Q: Which growth does the source give for `Nc1cc(N)c(S(=O)(=O)O)cc1N=Nc1cc([N+](=O)[O-])ccc1O` here?
A: Its growth is 102% (inactive).

Q: `COc1ccc(-c2nnc(SCc3ccc(O)c4ncccc34)n2-c2ccccc2)cc1` was tested. Which growth did it give?
A: Its growth is 10.3% (inactive).
